Each structure is given as a SMILES string.

The assay can be described thus: compound binding in COS7 lysate, probe aLAP1, primary screen, cell lysate, small-molecule microarray (AID 1124).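 Note: lysate comes from COS7 cells expressing LAP1 and is applied at 0.3 µg/mL; score merges spot fluorescence near 667 nm with signal-to-noise over triplicate slides.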 The following applies: probe aLAP1, fluorescence, higher = more signal.
The molecule `COC(=O)[C@@H]1N=C(c2ccc(OCCCO)cc2)O[C@@H]1C` gave a composite z-score of 0.905. As for `C=C[C@H]1C(C(=O)OCC)=CC[C@@H](c2ccccc2)N1S(=O)(=O)c1ccc(C)cc1`, the composite z-score is 0.516. As for `CC(c1ccccc1)C(O)C1C=CC2C(=O)N(C)C(=O)C2N1Nc1ccccc1` (stereo not given), the composite z-score was found to be 0.406. As to `NC(=O)NCC#Cc1ccc2c(c1)[C@]1(C(=O)N2)[C@H](c2ccccc2OCCO)N2[C@H](c3ccccc3)[C@H](c3ccccc3)OC(=O)[C@H]2[C@@H]1C(=O)NC[C@H](O)c1ccccc1`, the composite z-score was found to be 0.428.

`CCCCC[C@H]1OC[C@@]23C=C(Br)[C@@H](CC12)[C@@]1(CO1)C3=O` (stereo not given in full) had a composite z-score of -0.144. With `CCC#CCN(Cc1ccccc1Br)[C@H](/C=C/C1CC1)[C@@H](O)Cc1ccccc1` the figure was -0.477. `COC(=O)C(CC#Cc1ccc2c(c1)[C@]1(C(=O)N2)[C@H](c2ccc(O)cc2)N2[C@H](c3ccccc3)[C@H](c3ccccc3)OC(=O)[C@H]2[C@@H]1C(=O)NC[C@H](O)c1ccccc1)C(=O)OC` came in with a composite z-score of 1.2. `CCCCC(O)C1C=CC2C(=O)N(C)C(=O)C2N1N(c1ccccc1)c1ccccc1` (stereo not given) had a composite z-score of 0.923. In the case of `O=C1[C@H]2C=C(I)[C@H](C[C@@H]2OCCOCCO)[C@@]12CO2`, the composite z-score stood at 0.072.

The molecule `C=CC[C@]1(C(=O)N2CCCCC2)N=C(c2ccc(OCCCO)cc2)O[C@H]1c1ccccc1CN=[N+]=[N-]` yielded a composite z-score of 0.817.

Molecule `COC(=O)[C@@]1(Cc2ccc(OC)cc2)[C@H]2c3cc(C(=O)N4CCCC4)n(CCO)c3C[C@H]2CN1C(=O)c1ccccc1` returned a composite z-score of 0.57. On to `C=CC[C@]1(C(=O)N2CCOCC2)COC(c2ccc(OCCCO)cc2)=N1`, for which the composite z-score is 1.6.

Turning to `CN(C)C(=O)[C@]1(CCC(=O)OC(C)(C)C)N=C(c2ccc(OCCCO)cc2)O[C@@H]1c1ccccc1CN=[N+]=[N-]`, the composite z-score came to 1.15. `CO[C@H]1O[C@H](CO)[C@@H](OC(=O)Nc2ccc3c(c2)OCO3)[C@H](OC(=O)Nc2ccc3c(c2)OCO3)[C@@H]1OC(=O)Nc1ccc2c(c1)OCO2` came in with a composite z-score of 0.943. `C=C[C@@H](OC)[C@H](OC(=O)Nc1ccc(OC)cc1)c1ccc(O)c(F)c1` registered a composite z-score of 0.117. In turn, `COC(=O)c1c(CC[C@@H](CO)NC(=O)N[C@@H](C)Cn2cc(-c3ccccn3)nn2)oc(C(C)=O)c1C(=O)OC` gave a composite z-score of -0.555. Take `CCCC[C@@H](O)C1=C(COC)C[C@H]2C(=O)N(Cc3ccccc3)C(=O)[C@H]2[C@H]1CO`: the composite z-score worked out at 0.263. Take `CCCN1C(=O)[C@]2(Cc3ccccc31)N=C(c1ccc(OCCCO)cc1)O[C@@H]2c1ccccc1`: the composite z-score was determined as 0.402. As to `CCOC(=O)C[C@H]1[C@H](OC(=O)c2ccc(C(=O)c3ccccc3)cc2)[C@@H](NC(=O)C2CCCCC2)c2cc(OCCCO)ccc2N1C(=O)c1ccc2ccccc2n1`, the composite z-score was -0.0375. With `COc1cccc(C)c1NC(=O)O[C@H]1[C@H](OC(=O)Nc2ccc3c(c2)OCO3)[C@@H](OC(=O)Nc2ccc3c(c2)OCO3)[C@@H](OC)O[C@@H]1CO`, the composite z-score came to 1.29. `CC(C)(C)OC(=O)COc1cccc(C(=O)CCN2CCOCC2)c1` returned a composite z-score of -0.281. Molecule `CC(C)NC(=O)[C@@]1(C)c2ccccc2C(=O)N(Cc2ccc(OC(F)(F)F)cc2)[C@H]1c1ccc(CO)cc1` had a composite z-score of 0.173. `COc1cc2c(cc1O)C(c1cccs1)N(Cc1cc3c(cc1Br)OCO3)CC2` (stereo not given) showed a composite z-score of 1.03. Molecule `CCCCNC(=O)c1ccc(C#CC(C)(C)C)c(OC(C)=O)c1` returned a composite z-score of -0.0555. For the molecule `CCCC1(C(=O)OC)C=C2C(=C(C)C(=O)C2C)CN1` (stereo not given), the composite z-score was -0.293. In turn, `O=C(C1N=C(c2ccc(OCCCO)cc2)N(c2ccccc2)O1)N1CCCCC1` (stereo not given) yielded a composite z-score of 0.936. `CCCCN1CC=CC23O[C@@H]4/C=C\CCC(C)OC(=O)C4[C@H]2C(=O)N(CCCO)[C@@H]3C1=O` (stereo not given in full): the composite z-score turned out to be 0.359. `Cc1ccc(S[C@]2(C(=O)NCC(F)(F)F)CC(=O)N(Cc3cc(C(F)(F)F)cc(C(F)(F)F)c3)[C@@H]2c2ccc(CO)cc2)cc1` came in with a composite z-score of -0.238. Molecule `COC(=O)[C@@]1(Cc2ccc(F)cc2)[C@H]2c3cc(C(=O)N(C)C)n(CCc4ccc(OC)c(Br)c4)c3C[C@H]2CN1C(=O)c1ccccc1` showed a composite z-score of 0.0915. `O=C(NCCN1CCOCC1)[C@@H]1c2ccccc2C(=O)N(Cc2ccccc2Cl)[C@H]1c1ccc(CO)cc1` returned a composite z-score of 1.67.

As for `CCCCCN1CC=CC23O[C@@H]4/C=C\CCCOC(=O)C4[C@H]2C(=O)N(C(C)CO)[C@@H]3C1=O` (stereo not given in full), the composite z-score is -0.0467. With `COc1ccc(CCNC(=O)[C@@H]2c3ccccc3C(=O)N(C3CCCCC3)[C@H]2c2ccc(CO)cc2)cc1`, the composite z-score came out at 0.922. As to `C=CCNC(=O)[C@H]1[C@@H]2C(=O)O[C@@H](c3ccccc3)[C@@H](c3ccccc3)N2[C@@H](c2ccccc2OCCO)[C@]12C(=O)N(C(=O)OCCOC)c1ccc(C#CC3(O)CCCCCC3)cc12`, the composite z-score came out at 1.05. `C#Cc1cc2ccccc2oc1=O` came in with a composite z-score of 0.216. `CCCC=C(CCC)[C@@H](NS(=O)(=O)CC12CCC(CC1=O)C2(C)C)c1ccc(C(=O)OC)cc1` (stereo not given in full) registered a composite z-score of 0.154.

The values above are taken from PubChem BioAssay.
